# Results taken from PubChem BioAssay AID1458 (National Center for Advancing Translational Sciences (NCATS), 2008).
# Screen size: about 210,000 compounds; about 5,900 (2.8%) were called active. Another 5% or so got no clear call; they are omitted. Calls come from the whole dose curve; as a rule, active = well fitted activation curve with a large enough effect; inconclusive = small, poorly fitted or top-dose-only effect; inactive = no such curve, though single readings can be large or run the other way. The list comes from a sample in which actives are over-represented; it also holds similar structures and randomly drawn compounds.
# Assay: qHTS Assay for Enhancers of SMN2 Splice Variant Expression; note: nearly all actives have a fitted effect of over 55% in size; for activity change, positive = activation: % of control where 0% means no effect
# Details: HEK293 SMN2-luciferase splicing reporter, luminescence, 30-36 h; series mostly up to 46.1 µM; activity change, positive = activation: at the top concentration
# How it was run: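 HEK293 cells carry an SMN2 minigene-luciferase reporter in which exon 7 inclusion puts luciferase in frame. Cells were seeded at 2000 cells/well, attached for 10-12 hours, then exposed to compounds for 30-36 hours at 37C before ONE-Glo luminescence.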
# Potency is the fitted concentration of half-maximal effect.
Compound,Potency,"activity change, positive = activation"
CCN(CC)S(=O)(=O)c1ccc2c(c1)N(CC(=O)NCC(C)c1ccccc1)C(=O)CO2 (stereo unspecified),,12.9% (inactive)
CC(=O)Nc1cccc(C(=O)Nc2nc(C)cs2)c1,,2.64% (inactive)
COC(=O)c1nc2ccccc2s1,,-17.7% (inactive)
Cc1cccc(NC(=O)c2ccccc2NC(=O)C(C)(C)C)n1,,-6.31% (inactive)
Cc1cccc(C(C)C)c1NC(=O)C(NS(=O)(=O)c1cccc2nsnc12)c1ccccc1 (stereo unspecified),,-1.11% (inactive)
CSc1ccc(C#N)cc1NC(=O)c1cccc(Cl)c1,,12.8% (inactive)
O=C(Cc1ccc(Cl)cc1)Nc1ccc2nn(-c3ccc(Cl)cc3)nc2c1,,20.2% (inactive)
Cc1cc(-c2csc(N)n2)c(C)n1-c1ccccc1,12.6 µM (active),
COc1cccc(-c2nc3n(n2)C(c2ccccc2Cl)C(C(N)=O)=C(C)N3)c1 (stereo unspecified),15.8 µM (active),
COc1cc(SC)ccc1C(=O)Nc1cc(C)ccn1,2.24 µM (active),
C(=N\Nc1ccc2ccccc2n1)/c1ccc2c(c1)OCO2,,-36.4% (inactive)
Cc1cccc(NC(=O)Nc2nnc(-c3ccccc3)o2)c1,,-14% (inactive)
CCOc1ccc(CCNC(=O)CN(c2ccc(C)cc2)S(=O)(=O)N(C)C)cc1OCC,,-27.5% (inactive)
COc1ccc(N2CCN(c3cc(C)nc4nncn34)CC2)cc1,,-15.9% (inactive)
O=C(NCCc1c[nH]c2ccccc12)C(=O)NCC1CCCO1 (stereo unspecified),,-8.48% (inactive)
O=C(NCCOc1ccccc1)c1ccccc1,12.6 µM (active),
NC1=NC(c2cc(F)cc(F)c2)n2c(nc3ccccc32)N1 (stereo unspecified),,2.06% (inactive)
Cc1ccc(Cl)cc1N1CCN(C(=O)C2CCC(CNS(=O)(=O)c3cccs3)CC2)CC1 (stereo unspecified),,-13.3% (inactive)
CCCC12CN3CC(C)(CN(C1)C3c1ccccc1Cl)C2=O (stereo unspecified),,3.3% (inactive)
Cc1ccn2c(Nc3ccc4c(c3)OCCO4)c(-c3ccc(C)s3)nc2c1,,17.7% (inactive)
COc1ccc(CCNc2nc3c(-c4cccc(F)c4)nnn3c3ccccc23)cc1OC,,-4.52% (inactive)
COc1ccc(Oc2coc3cc(OC(=O)c4cncc(Br)c4)ccc3c2=O)cc1,,-2.3% (inactive)
CC1=C(C(=O)OCC2CCCCC2)C(c2c(F)cccc2Cl)CC(=O)N1 (stereo unspecified),,-17.8% (inactive)
COc1cc(C)c(Cl)cc1S(=O)(=O)n1ccnc1,,5.31% (inactive)
COc1ccc(CNc2nc(-c3ccc(Cl)cc3)nn2C(=O)c2ccccc2)cc1,,5.14% (inactive)
CCCCS(=O)(=O)c1oc(-c2cccs2)nc1S(=O)(=O)c1ccccc1,,-103% (inactive)

Compound,Potency,"activity change, positive = activation"
Cc1occc1C(=O)Nc1cccc(Cn2cccn2)c1,,-12.3% (inactive)
Cc1cccc(N(CC(=O)Nc2ccc(-c3nc4ccc(C)cc4s3)cc2)S(C)(=O)=O)c1,,10.7% (inactive)
COc1ccc(/C=C2\NC(=O)[C@@H]3Cc4ccccc4CN3C2=O)cc1,,4.1% (inactive)
O=C(CSCc1ccc(Cl)cc1)N1CCN(Cc2ccc3c(c2)OCO3)CC1,,-32.9% (inactive)
COC(=O)c1ccccc1NC(=O)c1ccc(COc2ccccc2Cl)o1,,-4.75% (inactive)
CCSc1ncc(Cl)c(C(=O)Nc2c(C(=O)c3ccccc3)oc3ccccc23)n1,,4.69% (inactive)
COc1ccc(C(=O)/C=C/Nc2ccccn2)cc1,1.41 µM (active),
Cc1ccc(C)c(Cn2c(C(=O)O)c(CNCc3cccs3)c3ccccc32)c1,,-7.69% (inactive)
CCOC(=O)c1ccc(NC2Nc3cc(C)nn3S2)cc1 (stereo unspecified),,-45.1% (inactive)
COc1ccc(C2COC(=O)C2=N)c(NC(=O)c2ccccc2)c1 (stereo unspecified),,9.6% (inactive)
Cn1c(=O)n(C)c2cc(C(=O)Nc3ccc4c(c3)OCO4)ccc21,11.2 µM (active),
Cc1ccc(F)cc1NC(=O)c1ccc2c(c1)OCO2,,-18.3% (inactive)
O=C(/C=C\c1ccc2c(c1)OCO2)NC1(C(=O)Nc2ccc3c(c2)OCCO3)CCCCC1,,3.51% (inactive)
Cc1ccsc1C(=O)N/N=C/c1ccc([N+](=O)[O-])cc1,12.6 µM (active),
COc1ccc(Br)cc1C(=O)NC(=S)Nc1cc(-c2nc3ccccc3[nH]2)ccc1C,,-3.02% [at 1.84 µM] (inactive)
CCOc1ccc2nc(C(=O)N3CCCC(C)C3)sc2c1 (stereo unspecified),2.82 µM (active),
CC1CCN(S(=O)(=O)c2ccc3c(c2)N(CC(=O)NCc2ccccc2Cl)C(=O)CO3)CC1,,27% (inactive)
COc1ccccc1/C=C/c1nc(C#N)c(NC(C)c2ccccc2)o1 (stereo unspecified),,-1.39% (inactive)
COc1ccccc1-c1nc(SC)n[nH]1,,12.2% (inactive)
COc1ccc(C(=O)n2nc(-c3ccc(C)cc3)nc2N)cc1OC,,6.92% (inactive)
O=C(CCCn1c(SCC(=O)c2ccc(F)cc2)nc2ccccc2c1=O)NCc1ccco1,,-22% (inactive)
CCN1CCN(c2cc(C)c3cc(NC(=O)c4cc(Cl)ccc4OC)ccc3n2)CC1,,-12.2% (inactive)
Cc1cc(NC(=O)c2cccc(Cl)c2)ccc1-c1cc2ccccc2oc1=O,,-3.74% (inactive)
CCOc1cccc(C(=O)Nc2nnc(-c3cccs3)s2)c1,12.6 µM (active),
NC(=S)N/N=C/c1ccc([N+](=O)[O-])cc1,,-8.3% (inactive)
